Hits are enriched below; roughly 8.3% of the tested compounds scored in any of these assays.
SW480 rereplic: inducers of DNA re-replication in SW480 colon cancer cells; Potency, µM (titrated, usually from 46.1 µM), without a hit: at the top dose re-replication activation, most hits filed as activators; SW480 DNA re-replication, Hoechst DNA content imaging, 48 h; hit rate 1.8% among 340,000; also: potency is read from the fitted curve at half-maximal effect; % of control where 0% means no effect; nearly all actives have a fitted effect of over 55% in size
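Image-based DNA-content assay: after two days of treatment, nuclei were labelled with the DNA dye Hoechst and imaged, and hits were compounds raising the count of nuclei showing high fluorescence intensity.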
BCR signal inh: chronic active BCR signaling inhibition. ABC-DLBCL IkBa-CBG/CBR reporter, luminescence ratio, 4 h. Potency, µM (top dose mostly 46.1 µM), without a hit: top-dose activity change, negative = inhibition, most hits filed as inhibitors. hit rate 0.05% among 340,000; active = well fitted inhibition curve with a large enough effect in the signal ratio, with a control signal flat, not every such curve was filed as active; inconclusive = small, poorly fitted or top-dose-only effect, or effect the other way, or a change in a side signal; the % refers to the signal ratio;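 also: potency is read from the fitted curve at half-maximal effect; plate controls were basal doxycycline-induced cells for no effect and cells given 10 µM MG132 for full effect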
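TMD8 human ABC-DLBCL cells with doxycycline-inducible IκBα–green luciferase fusion and unfused red luciferase, in 0.5% FBS medium; compounds up to 46 uM, 4 h at 37C. Green/red luminescence ratio, filter-overlap corrected, fitted to concentration-response curves.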
RORg inh: ROR gamma (mouse) transcription inhibition; P51450; Drosophila S2 Gal4-RORgamma UAS-luciferase reporter, 20 h; Potency, µM (doses to about 53.6 µM), without a hit: at the top dose activity change, negative = inhibition, most hits filed as inhibitors; hit rate 5.4% among 310,000; also: potency is read from the fitted curve at half-maximal effect; % is scaled to controls: 0 for no effect and ±100 for the full control effect; nearly all actives have a fitted effect of over 60% in size
Target sequence (P51450 whole entry, looked up, the tested form may be a part): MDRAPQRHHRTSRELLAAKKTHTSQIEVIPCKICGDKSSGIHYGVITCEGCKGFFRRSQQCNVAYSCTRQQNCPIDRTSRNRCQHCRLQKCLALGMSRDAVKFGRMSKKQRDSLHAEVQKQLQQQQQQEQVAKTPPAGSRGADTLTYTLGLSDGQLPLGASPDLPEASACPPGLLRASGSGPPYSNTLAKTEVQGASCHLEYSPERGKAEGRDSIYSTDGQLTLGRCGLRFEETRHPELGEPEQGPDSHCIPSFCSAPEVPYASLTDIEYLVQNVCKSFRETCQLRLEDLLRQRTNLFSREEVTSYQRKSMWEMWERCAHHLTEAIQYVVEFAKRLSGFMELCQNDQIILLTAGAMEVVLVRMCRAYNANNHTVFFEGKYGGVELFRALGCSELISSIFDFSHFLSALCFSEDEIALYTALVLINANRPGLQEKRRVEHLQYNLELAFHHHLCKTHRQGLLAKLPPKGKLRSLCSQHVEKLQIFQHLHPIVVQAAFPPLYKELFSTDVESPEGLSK
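ROR gamma transcriptional activity was tracked as Gal4-UAS luciferase output in stably transfected Drosophila Schneider cells, with compound added 1 hr before 700 uM copper sulfate induction and a 20 hr ambient-temperature incubation.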
MCF10A rereplic: inducers of DNA re-replication in MCF 10A breast cells; Potency, µM (highest dose often 46.1 µM), inactives show at the top dose activity, positive = re-replication, usual class: activators; MCF 10A DNA re-replication, Hoechst nuclear intensity, 48 h; hit rate 2.9% among 350,000; AID 624296; also: potency is read from the fitted curve at half-maximal effect; % of control where 0% means no effect; nearly all actives have a fitted effect of over 50% in size
Giardia killer: kills Giardia lamblia | Giardia lamblia trophozoite viability | activity change, % at 7.66 µM, hits read low | hit rate 0.15% among 340,000; in the data active = activity change below about -80%; inconclusive = between about -30% and that limit;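 also: parasites exposed to compound for two days anaerobically before the ATP read; % is scaled to controls: 0 for no effect and ±100 for the full control effect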
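Viability, read as ATP luminescence: trophozoites at 100 cells/well, compound added, 48 hrs anaerobic at 37 deg C, then 15-30 min room-temperature development before reading.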
Gal4-VP16 FLuc: inhibits Gal4-VP16 luciferase reporter, ROR gamma counter-screen. Drosophila S2 Gal4-VP16 UAS-luciferase, luminescence, 20 h. Potency, µM (highest dose often 53.6 µM), for the others: top-dose activity, negative = inhibition, usual class: inhibitors. hit rate 3.5% among 310,000. AID 2546;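 also: Gal4-VP16 expression switched on by copper sulfate through the metallothionein promoter; potency is read from the fitted curve at half-maximal effect; % is scaled to controls: 0 for no effect and ±100 for the full control effect; nearly all actives have a fitted effect of over 50% in size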
Active calls of the source: *; ? = inconclusive; · = no result given; [ ] = remark or other dose. Unless noted, calls follow the shape of the dose curve; as a rule, active = well fitted curve in the direction sought with a large enough effect; inconclusive = small, poorly fitted or top-dose-only effect, or another doubt; inactive = no such curve, though single readings can be large; an effect the other way counts as inactive or inconclusive.

SMILES | SW480 rereplic | BCR signal inh | RORg inh | MCF10A rereplic | Giardia killer | Gal4-VP16 FLuc
C/C(=N\NC(=O)c1ccc(O)cc1)c1cc2ccccc2o1 | -2% | ? | 6.3µM* | 0% | -2 | 10µM*
Cc1ccccc1CN1C(=O)C2(OCCCO2)c2ccccc21 | 17% | 0% | 28% | -6% | 9 | 3%
Cc1cc2c3c([nH]c2cc1S(=O)(=O)N1CCC2(CC1)OCCO2)CC(C)(C)CC3=O | ? | ? | ? | 23µM* | 9 | -21%
Cc1ccccc1OCC(=O)N/N=C/c1cccc2cccnc12 | ? | ? | 11µM* | 17% | 0 | 14µM*
O=C(NC(Cc1ccccc1)c1nc2ccccc2[nH]1)c1cccc([N+](=O)[O-])c1 (stereo not drawn) | -76% | ? | -2% | ? | 8 | -4%
Cc1cc(C)c(S(=O)(=O)c2ccccc2Cl)c(=O)[nH]1 | -4% | ? | 9% | -1% | 15 | -4%
COc1ccc(N2CC(NS(=O)(=O)c3ccc(F)cc3)CC2=O)cc1 (stereo not drawn) | -36% | -2% | · | 5% | 0 | ·
CC(C)Oc1ccccc1OCCCOc1cccc2cccnc12 | -13% | -19% | 14µM* | ? | 17 | -27%
COc1ccc2c(c1)OC[C@H]1[C@H]2N2C(=O)c3cc(Cl)ccc3NC(=O)[C@@]2(C)[C@H]1c1ccccc1 | ? | ? | · | -5% | 5 | ·
O=[N+]([O-])c1cccc(S(=O)(=O)N2CN(c3ccc(Br)cc3)c3nc4ccccc4nc32)c1 | -9% | 10% | · | ? | -1 | ·
C=CC[C@@H](CC(=O)N(CCO)Cc1ccccc1)C(=O)N[C@H](COC(=O)[C@@H](CC=C)CC(=O)OC(C)(C)C)Cc1c[nH]c2ccccc12 | 8% | -1% | · | 10µM* | -13 | ·
O=C(CCl)N(c1ccccc1)C1CCCCC1 | ? | ? | 0.71µM* | 21% | -17 | 3.5µM*
O=C(COC(=O)c1ccc(F)cc1Cl)NC(=O)NC1CCCC1 | 0% | -7% | · | -2% | 5 | ·
CCn1c(-c2ccc(-c3ccccc3)cc2)c[nH]c1=S | 12% | 0% | 1.8µM* | ? | 8 | 1.6µM*
Cc1cc(NC(=O)c2cc([N+](=O)[O-])ccc2Cl)no1 | ? | ? | 14% | ? | 1 | -2%
COc1ccccc1NS(=O)(=O)c1ccc(C)c(C(=O)NCCCN2CCCC2=O)c1 | -75% | 1% | · | 1% | 19 | ·
CC(C)(C)NC(=O)COC(=O)c1cc(S(=O)(=O)N2CCCCC2)ccc1N1CCOCC1 | -2% | -13% | 21% | ? | 4 | -4%
Cc1noc(C)c1S(=O)(=O)Nc1ccc(O)c2c(=O)cc(-c3ccccc3Cl)oc12 | -10% | 0% | -12% | -32% | 9 | 2%
Cc1cccc(NC(=O)c2nc[nH]c2C(=O)N[C@@H](CC(C)C)C(=O)OCc2ccccc2)c1 | ? | -5% | 3.5µM* | ? | 6 | 10µM*
Cc1[nH]c(-c2ccc(F)cc2)cc1C(=O)N1CCN(c2ccc(Cl)cc2)CC1 | -2% | ? | ? | 5.8µM* | -5 | 2%
CCN1C(=O)/C(=C/C=C2\N(CC)c3cc(S(=O)(=O)N(C)C)ccc3N2c2ccccc2)SC1=S | -2% | 0% | -21% | 4% | 33 | -27%
O=C(/C=C/c1ccc(Cl)cc1Cl)NC(=S)Nc1ccccn1 | -2% | ? | 2.8µM* | 7% | -20 | 5µM*
COc1ccc(C)cc1C1=Nc2ccccc2C1(C)C | 1% | -1% | 13µM* | -10% | 2 | ?
C=C1C(=O)C23C(O)C1CCC2C12CCCC(C)(COC(C)=O)C1C(O)C3(O)OC2 (stereo not drawn) | ? | · | · | 0.73µM* | -7 | ·
CCC(C)c1ccc(OCc2ccc(C(=O)O)o2)cc1 (stereo not drawn) | -4% | ? | 14µM* | 8% | -6 | ?
SMILES | SW480 rereplic | BCR signal inh | RORg inh | MCF10A rereplic | Giardia killer | Gal4-VP16 FLuc
COC(=O)C/C=C\[C@@H](C)[C@@H](/C=N\OCC[C@@H]1C=C[C@H](OC(C)=O)[C@H](COC(C)=O)O1)OC | · | · | 14%[10 µM] | · | · | 9%[10 µM]
CCCCCn1c(=S)[nH]c2cc(C(=O)N3CCCC3)ccc2c1=O | -3% | 0% | 3.2µM* | 0% | -18 | 14%
CS(=O)(=O)N1CCCC(C(=O)NC2CCCCCCC2)C1 (stereo not drawn) | 13% | 0% | 14% | 23µM* | -18 | -7%
Cc1cc(=O)n2ccccc2c1C#N | -10% | -1% | -4% | -4% | 5 | -1%
O=C(NCc1ccncc1)C(=O)NCC1OCCCN1S(=O)(=O)c1ccc(F)cc1 (stereo not drawn) | -1% | 0% | -1% | -5% | 7 | 2%
CC(C)(C)OC1NS(=O)(=O)OCC1NCOC(Cl)(Cl)Cl (stereo not drawn) | -3%[9.22 µM] | 4% | 10µM* | ? | -2 | 22µM*
Cc1c(C(C)(C(=O)O)c2c(C)n(C)c3ccccc23)c2ccccc2n1C | · | ? | 20% | · | · | -14%
Cn1cccc1/C=C1\CCc2ccccc2C1=O | 1% | ? | 13µM* | -4% | ? | 0%
CCC(=O)Nc1ccc(-n2nnnc2SCC(=O)NNC(=O)c2ccco2)cc1 | 3% | ? | 6% | 6% | 14 | -5%
Cc1ccc(Cc2cnc(NC(=O)/C(C#N)=C/c3ccc(-c4ccc([N+](=O)[O-])cc4)o3)s2)cc1 | -9% | -2% | 2.2µM* | -8% | 2 | 0%
CCCCn1c(=N)n(CC(O)COc2ccc(C)cc2)c2ccccc21 (stereo not drawn) | 22% | ? | 20% | 5% | -3 | -6%
COc1ccc(C(=O)NCc2ccc3c(c2)cc(C)n3C)cc1OC | -47% | 7% | 4% | ? | -14 | 22%
CC1CCN(c2ccc(-c3cccc(NC(=O)c4ccco4)c3)nn2)CC1 | -366% | ? | · | 8% | ? | ·
CCOc1ccccc1C(=S)NC1CCCCC1 | -1% | ? | 10µM* | ? | 6 | ?
O=C(CCn1cccn1)N1CCCC(N2CCN(c3cccc(C(F)(F)F)c3)CC2)C1 (stereo not drawn) | -6% | 1% | 25% | 10% | 5 | -2%
CC(=O)Nc1ccc(SCC(Cc2ccccc2)N2CCN(CCc3ccccc3)CCC2=O)cc1 (stereo not drawn) | · | · | ? | · | -15 | 4%
O=C(N/N=C/c1ccc([N+](=O)[O-])s1)c1cccc(Br)c1 | 10µM* | 2% | 1.1µM* | ? | ? | 1.3µM*
C(=N\Nc1ncnc2sc3c(c12)CCC3)/c1ccncc1 | ? | ? | 10µM* | 22% | -10 | 20µM*
O=[N+]([O-])c1cccc(I)c1 | · | · | 8% | · | · | -19%
